Source: PubChem (several laboratories)
The list is not random: actives were taken first. Their share in the collection is about 1.5%.
MEX-5 binding – C. elegans MEX-5 TCR-2 RNA binding activity; activity score (negative = inhibition of binding), % at 10 µM; 300,000 compounds, 0.38% hits; MEX-5/FITC-TCR2 RNA binding, fluorescence polarization; hits give low values;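 active means inhibition past about -25% in most replicates, and total fluorescence under double the plate's negative control median, limit read from the data; inconclusive means replicates evenly split on the limit, or fluorescence at least double controls; inactive means too little inhibition in most replicates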;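 further: 0% = DMSO and -100% = 5 µM competing unlabeled TCR2 RNA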
E coli Lon inh – inhibits E. coli Lon protease | P0A9M0 | purified E. coli Lon protease, fluorescence polarization | inhibition, % at 7.94 µM | 360,000 compounds, 0.42% hits | AID 602123; in the data active means inhibition above about 13%, passing the limit was not always enough;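 further: 0% = enzyme with probe and DMSO and 100% = no enzyme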
EBV gp42 block – inhibitors of Epstein-Barr virus glycoprotein 42. Q1HVG2. Fluorescence polarization binding assay, mP read-out. inhibition, % (tested at 21.74 µM). 220,000 compounds, 0.42% hits. AID 1085; in the data active means inhibition above about 50%
BCLXL inh – inhibitors of human Bcl-xL | 320,000 compounds, 0.7% hits | Q07817 | GST-Bcl-xL / FITC-Bim BH3 peptide fluorescence polarization | inhibition, % at 10.9 µM;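 active means inhibition above the mean of all tested compounds plus 3 SD, cutoff set per campaign, cut at about 30% in these data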;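 further: 0% = DMSO wells and 100% = unlabeled Bim-BH3 peptide competitor; inhibitors lower millipolarization by displacing the labeled peptide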
GLD-1 TGE inh – GLD-1-TGE RNA interaction inhibition (C. elegans); Q17339; purified GLD-1 + fluorescein TGE RNA, fluorescence polarization; inhibition, % at 5.96 µM; 320,000 compounds, 0.44% hits; AID 2280;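 active means percent inhibition above a per-plate cutoff, the plate mean of test compounds plus 3 SD, cut at about 30% in these data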;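 further: 0% = DMSO wells with GLD-1 and probe and 100% = wells lacking GLD-1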
MCL1 BIM primary – inhibitors of human MCL1 binding to BIM-BH3 peptide; Q07820; GST-MCL1 / FITC-Bim-BH3 fluorescence polarization; inhibition, % at 10.9 µM; 320,000 compounds, 0.68% hits; AID 2057;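 active means inhibition above the mean inhibition of all tested compounds plus 3 SD, set per campaign, cut at about 40% in these data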;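 further: 0% = DMSO wells and 100% = unlabeled Bim-BH3 peptide control; higher means more loss of mP so more displacement of Bim peptide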
Target sequence (Q07820 whole entry, looked up): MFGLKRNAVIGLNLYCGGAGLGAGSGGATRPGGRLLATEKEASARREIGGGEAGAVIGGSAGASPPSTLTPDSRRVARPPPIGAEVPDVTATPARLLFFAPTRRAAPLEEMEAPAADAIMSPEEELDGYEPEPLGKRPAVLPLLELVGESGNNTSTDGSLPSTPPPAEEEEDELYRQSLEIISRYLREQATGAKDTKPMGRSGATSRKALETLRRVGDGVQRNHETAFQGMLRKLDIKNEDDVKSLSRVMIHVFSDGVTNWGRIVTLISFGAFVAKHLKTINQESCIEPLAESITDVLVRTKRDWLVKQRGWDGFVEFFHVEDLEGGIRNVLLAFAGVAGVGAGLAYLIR
BCLXL inh confirm – Bcl-xL (human) inhibition, MCL1 counter-screen confirmation; AID 2166; inhibition, % at 10.9 µM; GST-Bcl-xL / FITC-Bim BH3 peptide FP binding; shares compounds with MCL1 BIM primary; 1,700 compounds, 54% hits;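 active means inhibition above a cutoff equal to the mean inhibition of all tested compounds plus 3 SD, cut at about 30% in these data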;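 further: 0% = DMSO wells and 100% = unlabeled Bim BH3 control peptide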
MCL1 BIM confirm – confirmation of human MCL1 and BIM-BH3 interaction inhibitors; shares compounds with MCL1 BIM primary; GST-MCL1 / FITC-Bim-BH3 fluorescence polarization; inhibition, % at 10.9 µM; 1,700 compounds, 61% hits;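 active means inhibition above the average of all tested compounds plus 3 SD, cut at about 40% in these data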;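 further: 0% = DMSO wells and 100% = unlabeled Bim-BH3 control peptide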
Active calls of the source: *; ? = inconclusive; . = no result given; + = active, no number.

SMILES | MEX-5 binding | E coli Lon inh | EBV gp42 block | BCLXL inh | GLD-1 TGE inh | MCL1 BIM primary | BCLXL inh confirm | MCL1 BIM confirm
O=C(O)/C=C/c1ccccc1Oc1ccc(Cl)cc1Cl | 1 | 3 | -8 | -2 | -1 | 2 | . | .
COc1ccc(CNC(=O)C(C#N)c2nc3ccccc3nc2N2CCCC2)cc1 (centres undefined) | ? | -35 | -16 | 46* | 2 | 54* | 63* | 75*
OCCC1CN(Cc2cnc(-c3ccc(Cl)cc3)nc2)CCN1C1CCCC1 (centres undefined) | -1 | -7 | -12 | -2 | 1 | 4 | . | .
COC(=O)C1=C(C)OC(N)=C(C#N)C1c1ccccc1F (centres undefined) | 0 | -7 | 3 | 6 | 2 | 10 | . | .
COc1ccc(-n2c(C)c3c(OC)cccc(=O)c3c2C)cc1 | -3 | -1 | 5 | 9 | 6 | 4 | . | .
O=C1c2ccccc2-c2onc3c(N4CCN(CCO)CC4)cc(N4CCN(C(=O)c5ccco5)CC4)c1c23 | 22 | 4 | . | 63* | 12 | 83* | 53* | 58*
CN(C(=O)CN1C(=O)NC2(CCc3ccccc32)C1=O)C1CCCCC1 (centres undefined) | . | 6 | . | . | 6 | . | . | .
CC1(OC(=O)C2CCCC2)C(=O)C=C2C=C(c3ccsc3)OC=C2C1=O (centres undefined) | -5 | -34 | 5 | 15 | 14 | 24 | . | .
CC(C)Cc1nnc(NC(=O)c2ccc3c(c2)NC(=O)C(C)S3)s1 (centres undefined) | -1 | -4 | . | -4 | 4 | -12 | . | .
COc1ccc(OC)c(C(=O)COC(=O)COc2ccccc2)c1 | . | -4 | . | . | -3 | . | . | .
O=C(CN1C(=O)/C(=C2\SC(=S)N(CCS(=O)(=O)O)C2=O)c2ccccc21)Nc1cccc(Br)c1 | 0 | -1 | . | 21 | 0 | 103* | 26 | 94*
COCCN(CCOC)Cc1c(O)ccc2c1O/C(=C\c1ccco1)C2=O | ? | 0 | . | 106* | 72* | 110* | 107* | 118*
CCn1c(SCC(=O)c2ccc(O)c(O)c2)nnc1-c1ccccc1OC | -7 | -9 | -8 | 10 | -6 | 45* | 14 | 41*
Cc1cc(/C=C(\C#N)c2nc3ccccc3[nH]2)c(C)n1C | -28* | 9 | 105* | 110* | 133* | 122* | 127* | 149*
Cc1c(Br)c([N+](=O)[O-])nn1C(C)C(=O)N1CCCc2ccccc21 (centres undefined) | -2 | -2 | -23 | 10 | 3 | 6 | . | .
Cc1nc2ccccc2c(=O)n1/N=C/c1ccc(O)c(O)c1O | -52* | 4 | . | 22 | 7 | 69* | 26 | 67*
O=C(c1ccc2nc(-c3ccco3)c(-c3ccco3)nc2c1)N1CCN(c2ccccc2)CC1 | -2 | -3 | 6 | 17 | 13 | 18 | . | .
CCCCNC(=S)Nc1ccc(OC)nc1 | -17 | 6 | 25 | 56* | 49* | 58* | 43* | 52*
O=C(O)c1ccc(N2C(=O)/C(=C/C=C/c3ccccc3)SC2=S)cc1 | -3 | -6 | -9 | 16 | 0 | 40* | 6 | 14
Cc1oc(-c2cccs2)nc1CN1CCN(C(C)C)C(CCO)C1 (centres undefined) | -3 | 9 | -13 | 5 | -4 | 49* | 5 | -1
COC(=O)CCCC1=CC2=CC(=O)C(C)(OC(=O)C3CCCC3)C(=O)C2=CO1 (centres undefined) | -27* | . | 11 | 45* | 48* | 63* | 41* | 63*
COc1ccc(C2C=C(c3ccc(Br)s3)Nc3ncnn32)cc1OC (centres undefined) | ? | . | 91* | 189* | 146* | + | 140* | 161*
COc1ccc(OC)c(C=Nc2ccccc2-c2nc3ccccc3[nH]2)c1 | 2 | 2 | -13 | 8 | -4 | -1 | . | .
Cc1ccc(OCc2csc(N)n2)cc1 | -8 | 6 | 2 | 3 | 6 | 6 | . | .
